This note sets out measurements from ChEMBL document CHEMBL2218924, “A broad activity screen in support of a chemogenomic map for kinase signalling research and drug discovery” (Biochem J, 2013).

Test [1] has as its target T1, Ephrin type-A receptor 3 (Homo sapiens) (UniProt P29320).
T1 sequence (whole entry): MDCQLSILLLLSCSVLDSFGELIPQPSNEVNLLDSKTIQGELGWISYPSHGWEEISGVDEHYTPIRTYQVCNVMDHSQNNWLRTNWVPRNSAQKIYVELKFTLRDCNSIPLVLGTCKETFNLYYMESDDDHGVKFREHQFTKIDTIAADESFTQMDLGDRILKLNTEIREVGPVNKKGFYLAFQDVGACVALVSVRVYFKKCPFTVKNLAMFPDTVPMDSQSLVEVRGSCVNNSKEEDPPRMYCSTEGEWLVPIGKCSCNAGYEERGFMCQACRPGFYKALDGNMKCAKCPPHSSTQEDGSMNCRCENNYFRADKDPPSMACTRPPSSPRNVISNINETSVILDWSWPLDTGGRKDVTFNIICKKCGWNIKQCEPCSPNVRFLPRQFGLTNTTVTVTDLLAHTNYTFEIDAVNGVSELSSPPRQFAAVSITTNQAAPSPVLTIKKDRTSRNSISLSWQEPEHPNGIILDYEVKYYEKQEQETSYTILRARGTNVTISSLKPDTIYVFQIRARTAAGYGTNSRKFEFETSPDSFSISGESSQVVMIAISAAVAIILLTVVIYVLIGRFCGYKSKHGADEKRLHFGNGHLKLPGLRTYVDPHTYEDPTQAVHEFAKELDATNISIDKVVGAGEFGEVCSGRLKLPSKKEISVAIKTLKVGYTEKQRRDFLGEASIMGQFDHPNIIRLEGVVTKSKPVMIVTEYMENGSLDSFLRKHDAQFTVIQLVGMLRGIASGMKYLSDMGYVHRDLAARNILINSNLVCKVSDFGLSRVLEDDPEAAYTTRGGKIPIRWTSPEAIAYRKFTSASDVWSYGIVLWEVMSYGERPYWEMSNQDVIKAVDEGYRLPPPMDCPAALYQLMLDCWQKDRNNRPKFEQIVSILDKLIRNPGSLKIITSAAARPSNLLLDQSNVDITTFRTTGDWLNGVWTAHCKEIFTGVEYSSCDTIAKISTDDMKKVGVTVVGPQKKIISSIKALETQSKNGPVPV
Conditions: at 10 µM.

Test [2] deals with Ephrin type-A receptor 4 (Homo sapiens) (UniProt P54764). Conditions: at 1 µM.
Test [3] shares this target. Conditions: at 10 µM.
Test [4] deals with Ephrin type-A receptor 5 (Homo sapiens) (UniProt P54756). Conditions: at 1 µM.
For test [5] the target is unchanged. Conditions: at 10 µM.
Test [6] deals with Ephrin type-A receptor 7 (Homo sapiens) (UniProt Q15375). Conditions: at 1 µM.
Test [7] has the same target. Conditions: at 10 µM.
Test [8] concerns the target T2, Ephrin type-A receptor 8 (Homo sapiens) (UniProt P29322).
T2 sequence (whole entry): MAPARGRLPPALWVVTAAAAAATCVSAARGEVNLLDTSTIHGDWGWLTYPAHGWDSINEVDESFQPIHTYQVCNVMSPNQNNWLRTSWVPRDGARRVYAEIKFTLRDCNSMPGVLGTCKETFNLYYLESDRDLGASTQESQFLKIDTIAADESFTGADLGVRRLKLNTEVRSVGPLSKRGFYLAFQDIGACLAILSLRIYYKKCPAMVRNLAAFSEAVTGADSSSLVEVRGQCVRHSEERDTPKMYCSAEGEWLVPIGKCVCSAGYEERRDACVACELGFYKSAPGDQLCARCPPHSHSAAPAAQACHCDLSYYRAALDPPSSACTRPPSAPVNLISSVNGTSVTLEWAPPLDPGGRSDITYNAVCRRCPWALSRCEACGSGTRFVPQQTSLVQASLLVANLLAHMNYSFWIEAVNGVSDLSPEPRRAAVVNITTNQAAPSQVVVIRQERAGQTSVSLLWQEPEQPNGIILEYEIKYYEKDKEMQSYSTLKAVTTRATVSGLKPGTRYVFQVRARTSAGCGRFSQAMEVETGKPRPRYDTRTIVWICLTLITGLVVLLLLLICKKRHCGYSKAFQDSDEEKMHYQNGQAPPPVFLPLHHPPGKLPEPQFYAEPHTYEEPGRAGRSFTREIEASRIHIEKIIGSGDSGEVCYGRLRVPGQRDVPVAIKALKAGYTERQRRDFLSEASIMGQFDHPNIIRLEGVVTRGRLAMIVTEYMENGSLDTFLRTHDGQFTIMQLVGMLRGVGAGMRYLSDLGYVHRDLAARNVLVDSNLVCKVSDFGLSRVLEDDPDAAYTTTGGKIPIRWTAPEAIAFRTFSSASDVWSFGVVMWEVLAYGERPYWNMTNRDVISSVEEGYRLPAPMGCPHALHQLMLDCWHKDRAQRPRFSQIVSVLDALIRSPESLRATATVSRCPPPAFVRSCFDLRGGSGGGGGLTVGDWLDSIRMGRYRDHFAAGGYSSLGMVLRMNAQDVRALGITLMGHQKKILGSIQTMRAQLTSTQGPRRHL
Conditions: at 1 µM.

For test [9], the target named is T2, Ephrin type-A receptor 8 (Homo sapiens). Conditions: at 10 µM.
The target of test [10] is T3, Ephrin type-B receptor 1 (Homo sapiens) (UniProt P54762).
T3 sequence (whole entry): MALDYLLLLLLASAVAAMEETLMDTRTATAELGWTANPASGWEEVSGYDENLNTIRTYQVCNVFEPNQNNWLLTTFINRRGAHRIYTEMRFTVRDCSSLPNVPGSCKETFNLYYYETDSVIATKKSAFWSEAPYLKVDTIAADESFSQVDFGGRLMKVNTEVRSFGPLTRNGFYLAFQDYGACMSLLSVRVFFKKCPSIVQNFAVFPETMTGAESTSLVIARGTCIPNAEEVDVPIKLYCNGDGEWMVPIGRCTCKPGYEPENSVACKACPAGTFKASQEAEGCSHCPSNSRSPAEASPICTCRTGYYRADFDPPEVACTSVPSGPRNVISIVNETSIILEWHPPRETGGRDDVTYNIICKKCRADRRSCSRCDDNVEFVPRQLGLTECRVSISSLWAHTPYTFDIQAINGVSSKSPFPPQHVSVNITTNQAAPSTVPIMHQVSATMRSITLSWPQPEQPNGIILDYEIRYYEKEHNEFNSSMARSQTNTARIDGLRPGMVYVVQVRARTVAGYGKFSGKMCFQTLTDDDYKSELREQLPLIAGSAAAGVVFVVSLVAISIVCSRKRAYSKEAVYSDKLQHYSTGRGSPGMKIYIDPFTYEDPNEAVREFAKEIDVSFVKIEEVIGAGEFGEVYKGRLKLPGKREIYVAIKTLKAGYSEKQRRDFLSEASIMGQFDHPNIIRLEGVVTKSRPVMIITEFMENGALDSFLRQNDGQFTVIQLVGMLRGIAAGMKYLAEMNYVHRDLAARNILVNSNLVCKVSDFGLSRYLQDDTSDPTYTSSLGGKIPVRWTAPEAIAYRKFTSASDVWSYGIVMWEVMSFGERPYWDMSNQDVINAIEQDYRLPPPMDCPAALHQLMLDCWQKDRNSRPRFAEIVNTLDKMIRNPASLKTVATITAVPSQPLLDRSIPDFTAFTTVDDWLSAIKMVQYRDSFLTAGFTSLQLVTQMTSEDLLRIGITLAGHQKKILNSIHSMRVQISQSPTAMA
Conditions: at 1 µM.

Sequence of Ephrin type-A receptor 7 (Homo sapiens) (Q15375 28-998 limits assumed): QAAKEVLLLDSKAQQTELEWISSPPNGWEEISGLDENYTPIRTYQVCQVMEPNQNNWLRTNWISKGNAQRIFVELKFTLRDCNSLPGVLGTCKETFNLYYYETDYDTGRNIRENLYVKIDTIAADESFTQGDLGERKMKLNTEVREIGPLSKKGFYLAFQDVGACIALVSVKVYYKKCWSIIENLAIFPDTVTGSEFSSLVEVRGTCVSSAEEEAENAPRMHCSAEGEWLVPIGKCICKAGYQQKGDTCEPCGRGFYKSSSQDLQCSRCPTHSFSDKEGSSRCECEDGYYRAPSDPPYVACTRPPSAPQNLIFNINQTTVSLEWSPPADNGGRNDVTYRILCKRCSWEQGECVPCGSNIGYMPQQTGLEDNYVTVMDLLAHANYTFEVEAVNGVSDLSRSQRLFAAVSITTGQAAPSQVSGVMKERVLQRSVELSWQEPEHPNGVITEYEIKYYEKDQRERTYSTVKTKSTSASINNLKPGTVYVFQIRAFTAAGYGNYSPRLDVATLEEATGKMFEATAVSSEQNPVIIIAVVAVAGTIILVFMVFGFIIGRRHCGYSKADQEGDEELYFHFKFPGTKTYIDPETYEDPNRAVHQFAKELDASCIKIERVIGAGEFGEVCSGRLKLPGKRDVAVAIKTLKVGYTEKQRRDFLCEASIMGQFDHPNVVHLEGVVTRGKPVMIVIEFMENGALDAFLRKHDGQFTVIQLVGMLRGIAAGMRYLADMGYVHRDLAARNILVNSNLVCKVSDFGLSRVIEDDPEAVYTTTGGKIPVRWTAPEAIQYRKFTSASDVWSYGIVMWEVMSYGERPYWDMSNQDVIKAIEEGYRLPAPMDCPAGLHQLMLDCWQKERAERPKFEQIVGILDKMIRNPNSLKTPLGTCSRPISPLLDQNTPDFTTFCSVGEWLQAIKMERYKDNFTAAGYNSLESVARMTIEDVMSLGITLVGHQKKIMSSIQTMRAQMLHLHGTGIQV
Sequence of Ephrin type-A receptor 4 (Homo sapiens) (P54764 whole entry): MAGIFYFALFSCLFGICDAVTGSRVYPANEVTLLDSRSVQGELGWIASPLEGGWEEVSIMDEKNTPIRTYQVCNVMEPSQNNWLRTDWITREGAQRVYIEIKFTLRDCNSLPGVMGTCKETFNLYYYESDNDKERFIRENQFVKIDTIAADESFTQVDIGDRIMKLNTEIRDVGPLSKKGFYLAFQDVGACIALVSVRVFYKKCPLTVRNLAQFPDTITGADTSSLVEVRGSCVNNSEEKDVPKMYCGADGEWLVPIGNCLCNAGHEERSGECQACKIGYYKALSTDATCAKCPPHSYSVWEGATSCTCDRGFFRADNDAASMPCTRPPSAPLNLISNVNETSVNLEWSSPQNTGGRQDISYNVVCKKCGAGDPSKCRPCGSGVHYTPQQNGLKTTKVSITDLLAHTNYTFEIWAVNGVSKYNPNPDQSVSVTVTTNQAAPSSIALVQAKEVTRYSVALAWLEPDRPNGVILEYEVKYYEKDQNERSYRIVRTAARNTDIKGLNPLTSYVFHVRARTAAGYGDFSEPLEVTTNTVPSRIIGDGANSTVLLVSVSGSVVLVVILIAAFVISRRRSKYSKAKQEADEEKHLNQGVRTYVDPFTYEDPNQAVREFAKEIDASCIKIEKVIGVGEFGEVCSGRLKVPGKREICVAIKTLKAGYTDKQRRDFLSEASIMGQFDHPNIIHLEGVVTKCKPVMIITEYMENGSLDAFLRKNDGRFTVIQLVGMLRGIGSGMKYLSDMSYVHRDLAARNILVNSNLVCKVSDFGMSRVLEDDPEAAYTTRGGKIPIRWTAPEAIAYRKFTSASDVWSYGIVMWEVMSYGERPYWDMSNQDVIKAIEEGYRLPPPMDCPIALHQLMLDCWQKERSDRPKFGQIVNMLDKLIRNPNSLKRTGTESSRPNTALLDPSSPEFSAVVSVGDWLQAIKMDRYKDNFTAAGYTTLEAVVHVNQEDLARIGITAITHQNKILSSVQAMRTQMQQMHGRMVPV
Sequence of Ephrin type-A receptor 5 (Homo sapiens) (P54756 whole entry): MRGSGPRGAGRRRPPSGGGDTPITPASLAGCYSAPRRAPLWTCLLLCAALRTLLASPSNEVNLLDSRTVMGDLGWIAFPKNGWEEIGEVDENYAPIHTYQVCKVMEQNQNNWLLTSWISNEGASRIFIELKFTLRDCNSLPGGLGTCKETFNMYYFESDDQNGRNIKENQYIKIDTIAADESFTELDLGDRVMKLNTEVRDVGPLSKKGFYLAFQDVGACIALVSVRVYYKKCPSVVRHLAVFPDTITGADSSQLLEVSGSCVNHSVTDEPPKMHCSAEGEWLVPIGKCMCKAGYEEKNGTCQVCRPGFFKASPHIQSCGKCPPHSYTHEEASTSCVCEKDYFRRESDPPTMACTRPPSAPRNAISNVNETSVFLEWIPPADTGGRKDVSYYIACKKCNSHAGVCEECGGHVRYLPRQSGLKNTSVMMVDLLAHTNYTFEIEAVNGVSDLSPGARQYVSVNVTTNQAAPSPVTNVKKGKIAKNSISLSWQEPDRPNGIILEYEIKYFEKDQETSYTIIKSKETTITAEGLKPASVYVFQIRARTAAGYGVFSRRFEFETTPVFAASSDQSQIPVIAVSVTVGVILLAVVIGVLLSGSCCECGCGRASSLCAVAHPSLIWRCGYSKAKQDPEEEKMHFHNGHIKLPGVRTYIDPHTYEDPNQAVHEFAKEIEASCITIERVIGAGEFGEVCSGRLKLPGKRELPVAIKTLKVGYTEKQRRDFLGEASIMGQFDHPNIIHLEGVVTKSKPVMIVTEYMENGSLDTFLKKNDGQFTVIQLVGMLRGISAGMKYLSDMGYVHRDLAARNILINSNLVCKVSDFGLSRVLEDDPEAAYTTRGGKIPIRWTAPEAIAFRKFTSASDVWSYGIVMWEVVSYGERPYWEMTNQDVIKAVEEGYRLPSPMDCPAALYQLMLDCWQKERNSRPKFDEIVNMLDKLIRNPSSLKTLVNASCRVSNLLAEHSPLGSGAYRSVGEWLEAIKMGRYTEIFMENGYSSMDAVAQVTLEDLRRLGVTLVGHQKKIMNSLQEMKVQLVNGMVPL

In the case of `O=c1cc(-c2cccc3c2Sc2ccccc2S3)oc(N2CCOCC2)c1`, the residual activity in [1] stood at 94%; in test [2] it was 106%; in test [3], 104%; in test [4] it was 113%; in test [5] it was 88%; in test [6], 97%. Further, the residual activity was determined as 98% in test [7], 108% in test [8], 111% in [9] and 97% in test [10].

A word on the residual activity: it is the signal under treatment as a percentage of the control signal.
